Data on six compounds can be found in PubChem BioAssay (NCI).

A short description of assay [1]: NCI Yeast Anticancer Drug Screen. Data for the rad50 strain (AID 155).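 Also: 0% = growth of vehicle-only cultures of the same strain.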 The following applies: S. cerevisiae rad50 strain growth inhibition, stronger effect = higher value. In outline:
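Compounds were tested on a yeast strain with an engineered DNA damage repair alteration; the reported value is growth inhibition normalised to vehicle treatment.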

The nature of assay [2]: NCI Yeast Anticancer Drug Screen. Data for the mec2-1 strain (AID 157). The settings on record: S. cerevisiae mec2-1 strain, stronger effect = higher value. In outline:
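Yeast mec2-1 mutant treated with compound. Readout: growth inhibition vs vehicle controls.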

The nature of assay [3]: NCI Yeast Anticancer Drug Screen. Data for the sgs1 mgt1 strain (AID 161).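 Also: 0% = growth of cultures given vehicle only.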 The following applies: S. cerevisiae sgs1 mgt1 strain, stronger effect = higher value. Summed up: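 Inhibition of yeast growth, normalised to vehicle-treated controls, is reported for a strain bearing genetic alterations in DNA damage repair.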
Assay [4] can be described thus: NCI Yeast Anticancer Drug Screen. Data for the cln2 rad14 strain (AID 165).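 Also: 0% = growth equal to vehicle treated cultures.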 The following applies: S. cerevisiae cln2 rad14 strain, stronger effect = higher value. Summed up: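 cln2 rad14 yeast strain; compound exposure; growth inhibition read vs vehicle controls.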
Assay [5] in a line: NCI Yeast Anticancer Drug Screen. Data for the bub3 strain (AID 167). The settings on record: S. cerevisiae bub3 mutant strain, stronger effect = higher value. Summed up:
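Growth of a checkpoint-deficient yeast mutant is measured after compound exposure. Values represent inhibition relative to vehicle.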

The nature of assay [6]: NCI Yeast Anticancer Drug Screen. Data for the mlh1 rad18 strain (AID 175). The settings on record: S. cerevisiae mlh1 rad18 strain growth inhibition, stronger effect = higher value. Summed up:
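Yeast w/ defined DNA-repair lesions; compound exposure; growth vs vehicle controls → % inhibition.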

The mark [7] stands for this setting: at 5.0 µM (retest, dose inferred, filed as 0.5).
[8] abbreviates: at 50.0 µM (retest, dose inferred, filed as 5.0).

The structures appear in SMILES notation. This is part of a sample that, as a whole, favours compounds with a hit. Of some 79,000 tested, about 15% had one in any assay. A number with no mark means an inactive call. Calls of active or inactive are those of the source. Rule as the data show it: active = growth inhibition above about 70%; inactive = the rest.

For the compound `O=c1c(Cc2c[nH]c3ccccc23)coc2ccccc12`, the growth inhibition in assay [1] (setting [7]) was 0%; in assay [1] (setting [8]) it was 95% (active); in assay [1] (at 50.0 µM), 24.2%; in assay [2] (setting [7]), 8%; in assay [2] (setting [8]), 91% (active); in assay [2] (at 50.0 µM), 7.85%. For the same compound, the growth inhibition in assay [3] (setting [7]) is 3%; in assay [3] (setting [8]), 84% (active); in assay [3] (at 50.0 µM), 51.1%; in assay [4] (setting [7]), 10%; in assay [4] (setting [8]), 92% (active); in assay [4] (at 50.0 µM) it was -69.5%. The growth inhibition is 9% in assay [5] (setting [7]); 98% (active) in assay [5] (setting [8]); 14.1% in assay [5] (at 50.0 µM); 0% in assay [6] (setting [7]); 95% (active) in assay [6] (setting [8]); 21.8% in assay [6] (at 50.0 µM).

Turning to `CCCCCCCCCCCC[N+](C)(C)C` (tested in a mixture with another compound), the growth inhibition is -7% in assay [1] (setting [7]); 99% (active) in assay [1] (setting [8]); 67.9% in assay [1] (at 50.0 µM); 5% in assay [2] (setting [7]); 99% (active) in assay [2] (setting [8]); 93.8% (active) in assay [2] (at 50.0 µM). Also, the growth inhibition in assay [3] (setting [7]) was -4%; in assay [3] (setting [8]) it was 98% (active); in assay [3] (at 50.0 µM) it was 49.2%; in assay [4] (setting [7]), 5%; in assay [4] (setting [8]), 98% (active); in assay [4] (at 50.0 µM), 10.6%. Also, the growth inhibition in assay [5] (setting [7]) was 20%; in assay [5] (setting [8]), 99% (active); in assay [5] (at 50.0 µM), 88.5% (active); in assay [6] (setting [7]), 0%; in assay [6] (setting [8]) it was 98% (active); in assay [6] (at 50.0 µM), 64%.

Turning to `c1ccc2c(c1)C[N+]1(CCCCCCC1)C2`, the growth inhibition in assay [1] (setting [7]) was 19%; in assay [1] (setting [8]) it was 51%; in assay [1] (at 50.0 µM) it was 74.2% (active); in assay [2] (setting [7]), 6%; in assay [2] (setting [8]), 64%; in assay [2] (at 50.0 µM), 72.7% (active). Also, the growth inhibition is -2% in assay [3] (setting [7]); 77% (active) in assay [3] (setting [8]); 69.9% in assay [3] (at 50.0 µM); -14% in assay [4] (setting [7]); 25% in assay [4] (setting [8]); 53.6% in assay [4] (at 50.0 µM). The growth inhibition was -3% in assay [5] (setting [7]); 36% in assay [5] (setting [8]); 58.9% in assay [5] (at 50.0 µM); 6% in assay [6] (setting [7]); 88% (active) in assay [6] (setting [8]); 65.8% in assay [6] (at 50.0 µM).

For `Oc1[nH]c2ccccc2c1N=NC(=S)NCc1ccccn1`, the growth inhibition in assay [1] (setting [7]) was 9%; in assay [1] (setting [8]), 99% (active); in assay [1] (at 50.0 µM) it was 77.4% (active); in assay [2] (setting [7]), 2%; in assay [2] (setting [8]) it was 99% (active); in assay [2] (at 50.0 µM) it was 86.3% (active). For the same compound, the growth inhibition in assay [3] (setting [7]) was 22%; in assay [3] (setting [8]), 98% (active); in assay [3] (at 50.0 µM), 90.9% (active); in assay [4] (setting [7]) it was 31%; in assay [4] (setting [8]), 99% (active); in assay [4] (at 50.0 µM) it was 90.5% (active). Further, the growth inhibition in assay [5] (setting [7]) was 3%; in assay [5] (setting [8]) it was 99% (active); in assay [5] (at 50.0 µM), 90.8% (active); in assay [6] (setting [7]), 26%; in assay [6] (setting [8]) it was 99% (active); in assay [6] (at 50.0 µM), 91.8% (active).

On to `Fc1cccc(NC(=S)SCc2ccc(Cl)cc2)c1`, for which the growth inhibition in assay [1] (setting [7]) was 20%; in assay [1] (setting [8]), 98% (active); in assay [1] (at 50.0 µM) it was 99.4% (active); in assay [2] (setting [7]) it was 15%; in assay [2] (setting [8]), 98% (active); in assay [2] (at 50.0 µM) it was 99.7% (active). Also, the growth inhibition in assay [3] (setting [7]) is 12%; in assay [3] (setting [8]), 99% (active); in assay [3] (at 50.0 µM), 99.7% (active); in assay [4] (setting [7]), -6%; in assay [4] (setting [8]), 99% (active); in assay [4] (at 50.0 µM), 99.5% (active). Also, the growth inhibition in assay [5] (setting [7]) is 10%; in assay [5] (setting [8]), 98% (active); in assay [5] (at 50.0 µM), 99.5% (active); in assay [6] (setting [7]) it was 23%; in assay [6] (setting [8]) it was 99% (active); in assay [6] (at 50.0 µM), 99.6% (active).

For `CC1=C(C(=O)Nc2ccc(C)cc2C)C(c2cccc([N+](=O)[O-])c2)C(C(=O)Nc2ccc(C)cc2C)=C(C)N1`, the growth inhibition was -17% in assay [1] (setting [7]); 50% in assay [1] (setting [8]); 28.6% in assay [1] (at 50.0 µM); 12% in assay [2] (setting [7]); 74% (active) in assay [2] (setting [8]); 38.5% in assay [2] (at 50.0 µM). The growth inhibition is -4% in assay [3] (setting [7]); 47% in assay [3] (setting [8]); 33% in assay [3] (at 50.0 µM); 10% in assay [4] (setting [7]); 42% in assay [4] (setting [8]); 36.6% in assay [4] (at 50.0 µM). In addition, the growth inhibition is 14% in assay [5] (setting [7]); 69% in assay [5] (setting [8]); 37.2% in assay [5] (at 50.0 µM); 4% in assay [6] (setting [7]); 44% in assay [6] (setting [8]); 41.1% in assay [6] (at 50.0 µM).
